Screening results as filed in PubChem BioAssay.
Jurkat NFkB inh: inhibitors of induced NF-kB luciferase reporter, primary screen, TCR NF-kB activation inhibitor project, cell-based, luminescence, uHTS | Jurkat, PMA/ionomycin-induced NF-kB luciferase reporter | inhibition, % at 4 µM | 0.53% of 330,000 active; in the data active means inhibition above about 50%
EBV LMP1 NFkB: EBV LMP1-driven NF-kappaB luciferase reporter inhibitors, primary screen, cell-based, luminescence, single point. LMP1-induced NF-kappaB luciferase reporter cells. 0.69% of 350,000 active. inhibition, % at 12.5 µM; in the data active means inhibition above about 41%;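 further: 0% = neutral control wells and 100% = reference inhibitor control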
697 NFkB inh: inhibitors of PMA/ionomycin-induced NF-kB reporter, 697 cells, primary screen, B-cell NF-kB inhibitor project, cell-based, luminescence, uHTS | 697 B-cell NF-kB luciferase reporter, 16 h | inhibition, % at 4 µM | 0.33% of 330,000 active; in the data active means inhibition above about 35%
TRPM1 prom inh: inhibitors of MITF-dependent TRPM1 promoter reporter, primary screen, cell-based, SK-MEL-5, single point, luciferase; 0.83% of 330,000 active; AID 488899, 2010; inhibition, % at 12.5 µM; SK-MEL-5 TRPM1 promoter luciferase, 24 h;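 active means mean inhibition across replicates of 60% or more, whatever share of single replicates reaches that level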
Gli-Sufu antag: Gli-Sufu pathway antagonists, primary screen, luciferase luminescence, Sufu-KO-LIGHT cells, uHTS; inhibition, % at 5 µM; 0.74% of 340,000 active; Sufu-KO-LIGHT fibroblasts, Gli luciferase reporter luminescence;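 active means inhibition above about 55%, limit read from the data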;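 further: 0% = DMSO-treated cells and 100% = wells with medium but no cells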
Shn3 inh set2: reduction of Shn3 3'UTR firefly luciferase signal, primary screen, Schnurri-3 inhibitor project, cell-based, Clone20 osteoblasts, set 2; Clone20 osteoblast Shn3 3'UTR firefly luciferase, 24 h; inhibition, % at 12.5 µM; 0.52% of 360,000 active; AID 588674, 2011;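 active means mean inhibition of at least 75% with every replicate also reaching 75%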;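 further: 0% = median of neutral control wells and 100% = pilot-screen positive control compound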
Gli antag conf: Gli-SUFU pathway antagonists, confirmation, single concentration, luciferase luminescence, Sufu-KO-LIGHT cells; shares compounds with Gli-Sufu antag; Gli luciferase reporter; inhibition, % at 5 µM; 40% of 2,500 active;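 active means mean inhibition at 5 µM reaching about 45%, limit read from the data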;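 further: plate controls were DMSO-treated cells for no effect and wells lacking cells for full effect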
SufuKO cytotox: cytotoxicity in Sufu-KO-LIGHT cells, confirmation, cytotoxicity control for Gli-SUFU antagonist project, cell-based, ATP luminescence, single concentration; shares compounds with Gli-Sufu antag; cytotoxicity, % at 5 µM; 32% of 2,500 active;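 active means mean cytotoxicity at 5 µM above about 25%, limit read from the data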;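 further: cells exposed to compound overnight for roughly 16 to 18 hours; plate controls were DMSO wells with cells for no effect and medium without cells for full effect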
Wnt3a counter: Wnt3a reporter signal inhibition, confirmation, counter-screen for Gli-SUFU antagonist project, Wnt-LIGHT cells, luminescence, single concentration; shares compounds with Gli-Sufu antag; Wnt3a-driven luciferase reporter; inhibition, % at 6.25 µM; 20% of 2,500 active; AID 651995, 2013;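 active means mean inhibition above about 25%, limit read from the data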
* marks the source's active call; other numbers are inactive results; . = no result shown. An excerpt weighted towards active compounds, which were near 2.3% of everything screened.

SMILES | Jurkat NFkB inh | EBV LMP1 NFkB | 697 NFkB inh | TRPM1 prom inh | Gli-Sufu antag | Shn3 inh set2 | Gli antag conf | SufuKO cytotox | Wnt3a counter
CCc1ccc(CN(C)C(=O)c2cc(S(=O)(=O)N3CCN(CC)CC3)ccc2Cl)cc1 | -0.4 | 1.2 | -8.3 | 12.7 | 17.9 | 16.1 | . | . | .
Cc1ccc(C2N(c3ccccc3)C(=S)N3CCCN23)cc1 (stereo not drawn) | 1.8 | 3.7 | -10.6 | -2.6 | 98.9* | -15.8 | 13.9 | 8.7 | 2.1
CCc1cc(C(=O)N2CCCC(N3CCN(c4cccc(C(F)(F)F)c4)CC3)C2)n(C)n1 (stereo not drawn) | 10.8 | 17.0 | -67.6 | -1.9 | 55.1* | 65.8 | 30.1 | 16.9 | -29.0
C[n+]1c(/C=C/c2ccc(O)cc2)ccc2ccccc21 | -46.8 | 2.4 | -15.2 | -28.8 | . | -103.1 | . | . | .
COC(=O)CNC(=O)CNC(=O)c1nn(-c2ccc(OC)c(OC)c2)c(=O)c2ccccc12 | -5.3 | 5.4 | 7.6 | 6.8 | 52.4 | -8.7 | 9.8 | -4.3 | 10.5
CCOC(=O)C1(CCOc2ccccc2)CCN(Cc2cccc(-n3cccn3)c2)CC1 | -6.5 | 3.9 | 1.9 | 12.4 | 52.1 | 14.9 | 35.2 | 8.2 | -62.1
CCCCNCCCOc1ccc(C)cc1Br | 14.6 | 6.8 | -5.8 | 6.0 | 67.3* | 8.2 | 24.8 | 9.6 | -20.9
Cc1nc2cccc(C)n2c(=O)c1Cl | 2.9 | -2.3 | 26.3 | 1.3 | 55.7* | -1.9 | 10.0 | 15.6 | 7.2
COc1cccc(O)c1CN1CCC(C(=O)Nc2ccc(Oc3cccnc3)cc2)CC1 | -5.5 | 0.8 | -19.7 | 17.5 | 50.5 | 29.4 | 35.0 | 5.4 | 3.8
COc1ccc(-c2nc(-c3ccc(Br)o3)no2)cc1OC | -91.3 | -23.6 | -59.9 | -73.8 | -37.7 | -67.6 | . | . | .
COc1ccc(S(=O)(=O)NCc2cccnc2)cc1Br | 31.0 | 18.6 | -14.5 | 29.2 | 59.0* | 71.6 | 42.5 | 23.6 | 10.9
Cc1cc2cc(CCNC(=O)c3ccc(Br)o3)c(=O)[nH]c2cc1C | 2.1 | 1.0 | 9.0 | 5.2 | 95.6* | -5.1 | 9.9 | 3.1 | 29.1*
Cn1nccc1C(=O)N1CCCC(C(=O)c2cccc3ccccc23)C1 (stereo not drawn) | -5.9 | -1.1 | -21.2 | -3.9 | 72.2* | 4.2 | 25.3 | 22.2 | -14.6
CSCCC(C(=O)Nc1c(C)cccc1C)N(Cc1ccccc1)Cc1ccccc1 (stereo not drawn) | . | . | . | . | . | 1.7 | . | . | .
CCc1nc2cc(NC(=O)C3(C)CCCN(C(C)=O)C3)ccc2o1 (stereo not drawn) | . | . | . | . | . | -20.8 | . | . | .
O=C(CN1CCOCC1)NCc1cc([N+](=O)[O-])ccc1O | -1.1 | 3.6 | -10.5 | 1.6 | 55.1* | 3.2 | 22.4 | 0.4 | -2.8
CCOC(=O)C1(CCOc2ccccc2)CCN(C(=O)c2ccc(-n3cccn3)cc2)CC1 | 13.4 | 13.8 | -35.2 | -2.3 | 22.8 | 31.0 | . | . | .
c1ccc(C(CN2CCOCC2)c2ccccc2)cc1 | 3.5 | 5.2 | 12.4 | 1.0 | 1.4 | 10.1 | . | . | .
CN1CCN(C2=C(Cl)C(=O)C(c3cnc(N4CCCCC4)s3)=C(Cl)C2=O)CC1 | 7.0 | 0.5 | -10.1 | 56.7 | 14.7 | 24.8 | . | . | .
CCn1nnc(NC(=O)C(c2ccccc2)c2ccccc2)n1 | 0.1 | -8.8 | 6.0 | 10.0 | 59.1* | 4.5 | 18.8 | 13.1 | -6.5
